Unmarked numbers belong to inactive results.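 Rule for the calls: active = AUC reduced over 20% with Padj below 0.05 in at least 2 of 3 replicates; inactive = otherwise.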
system: Odoribacter splanchnicus; assay: growth AUC relative to DMSO control (median of replicates) (fraction); higher = more growth (less inhibition), active = hit call of the paper; settings: 20 µM; 24 h
In short: (§1)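 In round-bottom 96-well plates sealed with pierced gas-permeable seals, gut bacterial monocultures in mGAM were grown anaerobically at 37 °C from OD600 0.05 with 20 µM compound (1% DMSO). OD600 readings were taken hourly for 24 h, and the minimum OD was set to 0. Area under the growth curve was then normalised to the plate median of solvent-only wells, or to row and column medians on the industrial chemical plate. The value given is the median of three biological replicates grown on separate days.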

SMILES	growth AUC
Clc1ccc(C(c2ccccc2Cl)C(Cl)Cl)cc1 (stereo unspecified)	1.02
CSc1nc(NC2CC2)nc(NC(C)(C)C)n1	1.11
CCc1cccc(C)c1N(C(=O)C(=O)O)[C@@H](C)C(=O)O	0.95
CCNc1nc(NC(C)(C)C)[nH]c(=O)n1	0.948
CC(C)N(C(=O)C(=O)O)c1ccccc1	1.05
Cc1nn(C)c(F)c1C(=O)Nc1ccccc1C(C)CC(C)C (stereo unspecified)	0.899
CC(C)c1cc(Oc2ccccc2)cc(C(C)C)c1NC(=S)NC(C)(C)C	0.989
CCCCOCCOC(=O)COc1ccc(Cl)cc1Cl	0.97
CCOC(=O)C(C)Oc1ccc(Oc2nc3ccc(Cl)cc3o2)cc1 (racemic)	1.01
C/C=C/C(=O)Oc1c(C(C)CCCCCC)cc([N+](=O)[O-])cc1[N+](=O)[O-] (mixture of isomers)	0.679
c1ccc2c(c1)Cc1ccccc1-2	1.05
CC(C)(C)C(O)/C(=C\c1ccc(Cl)cc1)n1cncn1 (stereo unspecified)	0.976
Oc1ccccc1	0.984
Cc1c(Br)c2ccc(F)cc2n1S(=O)(=O)c1ncn(S(=O)(=O)N(C)C)n1	0.957
NC(Cn1cncn1)C(=O)O (stereo unspecified)	0.967
CCCCC(CC)COC(=O)COc1ccc(Cl)cc1C (stereo unspecified)	0.934
c1ccc(CNc2ncnc3nc[nH]c23)cc1	1.03
CON=C(Cc1cccnc1)c1ccc(Cl)cc1Cl	0.821
COC(=O)Cc1cccc2ccccc12	1.08
CC1(C)C(=O)Oc2ccc(OS(C)(=O)=O)cc21	0.993
CN(C)c1ccc(N=NS(=O)(=O)[O-])cc1.[Na+]	1.03
CCOC(=O)Cn1c(=O)sc2cccc(Cl)c21	0.979

system: Parabacteroides distasonis; assay: as above; settings: 20 µM; 24 h
In short: as §1

SMILES	growth AUC
O=C(O)Cc1c(Cl)ccc(Cl)c1Cl	1.05
COc1cc(OC)c(Cl)cc1N	1.02
O=S(Cc1ccc(Cl)cc1)c1ccc(Cl)cc1 (stereo unspecified)	0.947
Cc1cc(C)c(C2=C(O)C3(CCCC3)OC2=O)c(C)c1	0.622 (active)
CN(C)C(=O)c1cccnc1S(N)(=O)=O	1.01
CCCN(CCOc1c(Cl)cc(Cl)cc1Cl)C(N)=O	0.949
Cc1nn(C)c(OCC(=O)c2ccccc2)c1C(=O)c1ccc(Cl)cc1Cl	0.674 (active)
CC(C)(C)Nc1nc(N)nc(Cl)n1	1.02
COC(=O)c1c(Cl)nn(C)c1S(=O)(=O)NC(=O)Nc1nc(OC)cc(OC)n1	1.01
[S]	0.986
CCCCCCCCc1c(CC)nc2ncnn2c1N	0.946
Cn1cc(C(=O)Nc2ccccc2-c2cc(F)c(F)c(F)c2)c(C(F)F)n1	0.916
CCCOc1nc2ccc(I)cc2c(=O)n1CCC	0.647 (active)
CNc1nc(NC(C)C)nc(SC)n1	0.985
CC(C)(C)[C@@H](O)[C@@H](Cc1ccc(Cl)cc1)n1cncn1 (mixture of isomers)	0.983
Cc1ccc2c(c1)[C@H](Nc1nc(N)nc(C(C)F)n1)[C@@H](C)C2 (stereo partly specified)	1.09
CCN(CC)c1nc(C)cc(=O)[nH]1	1
Clc1ccc(C(c2ccccc2Cl)C(Cl)Cl)cc1 (stereo unspecified)	0.615 (active)
CSc1nc(NC2CC2)nc(NC(C)(C)C)n1	1.02
CCc1cccc(C)c1N(C(=O)C(=O)O)[C@@H](C)C(=O)O	0.809

SMILES	growth AUC
CCNc1nc(NC(C)(C)C)[nH]c(=O)n1	1.01
CC(C)N(C(=O)C(=O)O)c1ccccc1	1.07
Cc1nn(C)c(F)c1C(=O)Nc1ccccc1C(C)CC(C)C (stereo unspecified)	0.96
CC(C)c1cc(Oc2ccccc2)cc(C(C)C)c1NC(=S)NC(C)(C)C	1.05
CCCCOCCOC(=O)COc1ccc(Cl)cc1Cl	0.721 (active)
CCOC(=O)C(C)Oc1ccc(Oc2nc3ccc(Cl)cc3o2)cc1 (racemic)	0.824
C/C=C/C(=O)Oc1c(C(C)CCCCCC)cc([N+](=O)[O-])cc1[N+](=O)[O-] (mixture of isomers)	0.288 (active)
c1ccc2c(c1)Cc1ccccc1-2	0.962
CC(C)(C)C(O)/C(=C\c1ccc(Cl)cc1)n1cncn1 (stereo unspecified)	0.959
Oc1ccccc1	1.04
Cc1c(Br)c2ccc(F)cc2n1S(=O)(=O)c1ncn(S(=O)(=O)N(C)C)n1	0.861
NC(Cn1cncn1)C(=O)O (stereo unspecified)	1.05
CCCCC(CC)COC(=O)COc1ccc(Cl)cc1C (stereo unspecified)	0.923
c1ccc(CNc2ncnc3nc[nH]c23)cc1	1.05
CON=C(Cc1cccnc1)c1ccc(Cl)cc1Cl	1.04
COC(=O)Cc1cccc2ccccc12	0.986
CC1(C)C(=O)Oc2ccc(OS(C)(=O)=O)cc21	1.01
CN(C)c1ccc(N=NS(=O)(=O)[O-])cc1.[Na+]	1.04
CCOC(=O)Cn1c(=O)sc2cccc(Cl)c21	1.07
